Values joined by “and” are separate entries in the source; they are usually repeats but may differ in a detail not shown here. Identical values can stand only once. Inconclusive results are not listed. Some compounds were tested as several samples or in several runs, with calls that do not always agree. Active and inactive are the calls of the source. Rule for the calls, unless noted: active = hit-call score of the fitted dose curve at least 0.9, where 1 is the maximum; inactive = score below 0.9.

The nature of one assay: CCTE_Harrill_HTTr_CellCount_MCF7: CCTE's Cell Proliferation Assessment for the High-Throughput Transcriptomics (HTTr) Platform, Harrill Lab (AID 2284012; active = hit-call score of the fitted dose curve at least 0.9, where 1 is the maximum;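 note: cells exposed to compound for six hours; intended direction is loss of nuclei count meaning fewer cells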). The essentials: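 Cell count from high-content imaging of Hoechst-labeled nuclei serves as viability/growth readout. Chemicals were applied to MCF-7 cells in eight concentrations for six hours, with fitting in both directions relative to DMSO.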
With `CCC(C)(C)C(=O)OC1=C(c2ccc(Cl)cc2Cl)C(=O)OC12CCCCC2`, the call was inactive.

In the case of `Oc1ccc(Cl)cc1Cc1ccccc1`, the call was inactive.

With `O=[N+]([O-])/N=C1\NCCN1Cc1ccc(Cl)nc1`, the compound was classed as inactive.

Take `N#Cc1c(Cl)c(Cl)c(Cl)c(C#N)c1Cl`: the call was inactive.

With `O=[N+]([O-])c1c(Cl)c(Cl)c(Cl)c(Cl)c1Cl`, the compound was classed as inactive.

For the compound `CC[C@H](C)[C@H]1O[C@]2(C=C[C@@H]1C)C[C@@H]1C[C@@H](C/C=C(\C)[C@@H](O[C@H]3C[C@H](OC)[C@@H](O[C@H]4C[C@H](OC)[C@@H](O)[C@H](C)O4)[C@H](C)O3)[C@@H](C)/C=C/C=C3\CO[C@@H]4[C@H](O)C(C)=C[C@@H](C(=O)O1)[C@]34O)O2` (tested in a mixture with another compound), the outcome was inactive.

Regarding `CCC(C)(NC(=O)c1cc(Cl)c(C)c(Cl)c1)C(=O)CCl` (centres undefined), the compound was called inactive.

As for `CCOCN(C(=O)CCl)c1c(C)cccc1CC`, the call was inactive.

On to `O=S1OCC2C(CO1)C1(Cl)C(Cl)=C(Cl)C2(Cl)C1(Cl)Cl` (centres undefined), for which the result was inactive.

As for `CC(C)(C)C(O)/C(=C\c1ccc(Cl)cc1Cl)n1cncn1` (centres undefined), the result was inactive.

On to `Oc1cc(Cl)ccc1Oc1ccc(Cl)cc1Cl`, for which the compound was called inactive.

As to `O=C(O)COc1ccc(Cl)cc1Cl`, the result was inactive.

In the case of `Cc1[nH]c(=O)n(C(C)(C)C)c(=O)c1Cl`, the result was inactive.

`CCCN(CCOc1c(Cl)cc(Cl)cc1Cl)C(=O)n1ccnc1`: the result was inactive.

Consider `COP(=S)(OC)Oc1ccc([N+](=O)[O-])cc1`, for which the result was inactive.

Another assay is described as follows: CCTE_Shafer_MEA_acute_burst_number: CCTE's Neural Acute Assay for Single-Electrode Bursts, Shafer Lab (AID 2284013). In outline: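 Percent change in single-electrode burst number per well, from 40-min recordings taken before and after adding compound (0.03-40 uM) to primary rat cortical neurons on MEA plates at DIV 13 or 15, 37 C.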
Take `CCCN(CCC)c1c([N+](=O)[O-])cc(C(F)(F)F)cc1[N+](=O)[O-]`: the compound was called inactive.

For the compound `CCC(C)(C)C(=O)OC1=C(c2ccc(Cl)cc2Cl)C(=O)OC12CCCCC2`, the outcome was inactive.

For orientation: AC50 means the concentration at which the activity in the assay is half-maximal. As to `Oc1ccc(Cl)cc1Cc1ccccc1`, the AC50 is 0.814 µM (active).

Regarding `O=[N+]([O-])/N=C1\NCCN1Cc1ccc(Cl)nc1`, the call was inactive.

Turning to `N#Cc1c(Cl)c(Cl)c(Cl)c(C#N)c1Cl`, the outcome was inactive.

Turning to `O=C(O)CCCOc1ccc(Cl)cc1Cl`, the compound was classed as inactive.

For the compound `CC[C@H](C)[C@H]1O[C@]2(C=C[C@@H]1C)C[C@@H]1C[C@@H](C/C=C(\C)[C@@H](O[C@H]3C[C@H](OC)[C@@H](O[C@H]4C[C@H](OC)[C@@H](O)[C@H](C)O4)[C@H](C)O3)[C@@H](C)/C=C/C=C3\CO[C@@H]4[C@H](O)C(C)=C[C@@H](C(=O)O1)[C@]34O)O2` (tested in a mixture with another compound), the AC50 is 0.00721 µM (active).

Consider `CCC(C)Nc1c([N+](=O)[O-])cc(C(C)(C)C)cc1[N+](=O)[O-]` (centres undefined), for which the compound was called inactive.

For `O=S1OCC2C(CO1)C1(Cl)C(Cl)=C(Cl)C2(Cl)C1(Cl)Cl` (centres undefined), the outcome was inactive.

On to `Oc1cc(Cl)ccc1Oc1ccc(Cl)cc1Cl`, for which the AC50 was 1.29 µM (active).

Turning to `C[C@H]1[C@H](c2ccc(Cl)cc2)SC(=O)N1C(=O)NC1CCCCC1`, the AC50 is 10.3 µM (active).

`CCCN(CCOc1c(Cl)cc(Cl)cc1Cl)C(=O)n1ccnc1`: the AC50 is 1.56 µM (active).

The nature of another assay: CCTE_Shafer_MEA_acute_burst_duration_mean: CCTE's Neural Acute Assay for Mean Burst Duration, Shafer Lab (AID 2284014).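 Note: hits are decreases in mean burst duration relative to DMSO controls.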 In outline: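 Rat cortical cultures, DIV 13/15; 40 min baseline, then 40 min with compound (0.03-40 uM), 37 C. Spikes: 300-5000 Hz band-pass, 8x rms threshold. Read-out: % change in mean single-electrode burst duration, DMSO-referenced, loss direction.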
Take `CCCN(CCC)c1c([N+](=O)[O-])cc(C(F)(F)F)cc1[N+](=O)[O-]`: the outcome was inactive.

For the compound `CCC(C)(C)C(=O)OC1=C(c2ccc(Cl)cc2Cl)C(=O)OC12CCCCC2`, the AC50 was 25.9 µM (active) and the outcome was inactive.

Regarding `Oc1ccc(Cl)cc1Cc1ccccc1`, the call was inactive.

Consider `O=[N+]([O-])/N=C1\NCCN1Cc1ccc(Cl)nc1`, for which the result was inactive.

For `N#Cc1c(Cl)c(Cl)c(Cl)c(C#N)c1Cl`, the result was inactive.

For the compound `O=C(O)CCCOc1ccc(Cl)cc1Cl`, the call was inactive.

Consider `CC[C@H](C)[C@H]1O[C@]2(C=C[C@@H]1C)C[C@@H]1C[C@@H](C/C=C(\C)[C@@H](O[C@H]3C[C@H](OC)[C@@H](O[C@H]4C[C@H](OC)[C@@H](O)[C@H](C)O4)[C@H](C)O3)[C@@H](C)/C=C/C=C3\CO[C@@H]4[C@H](O)C(C)=C[C@@H](C(=O)O1)[C@]34O)O2` (tested in a mixture with another compound), for which the concentration at half-maximal activity (AC50) is 0.0208 µM (active).

In the case of `CCC(C)Nc1c([N+](=O)[O-])cc(C(C)(C)C)cc1[N+](=O)[O-]` (centres undefined), the outcome was inactive.

Take `O=S1OCC2C(CO1)C1(Cl)C(Cl)=C(Cl)C2(Cl)C1(Cl)Cl` (centres undefined): the AC50 is 0.269 µM (active) and the compound was classed as inactive.

In the case of `Oc1cc(Cl)ccc1Oc1ccc(Cl)cc1Cl`, the call was inactive.

As for `C[C@H]1[C@H](c2ccc(Cl)cc2)SC(=O)N1C(=O)NC1CCCCC1`, the AC50 is 20 µM (active).

For `CCCN(CCOc1c(Cl)cc(Cl)cc1Cl)C(=O)n1ccnc1`, the AC50 was 29.5 µM (active).

Another assay in a line: CCTE_Shafer_MEA_acute_per_burst_spike_number_mean: CCTE's Neural Acute Assay for Average Number of Spikes Per Burst, Shafer Lab (AID 2284015).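 Note: hits are decreases in mean spikes per burst versus baseline.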 The essentials:
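Read-out: percent change in mean spikes per burst, each well's post-exposure 40-min recording versus its own 40-min baseline. Rat cortical cultures, DIV 13 or 15, compounds 0.03-40 uM; DMSO is negative control, loss-of-signal fitting.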
With `CCCN(CCC)c1c([N+](=O)[O-])cc(C(F)(F)F)cc1[N+](=O)[O-]`, the compound was classed as inactive.

Consider `CCC(C)(C)C(=O)OC1=C(c2ccc(Cl)cc2Cl)C(=O)OC12CCCCC2`, for which the AC50 is 20 µM (active) and the call was inactive.

`Oc1ccc(Cl)cc1Cc1ccccc1`: the result was inactive.

In the case of `O=[N+]([O-])/N=C1\NCCN1Cc1ccc(Cl)nc1`, the outcome was inactive.

With `N#Cc1c(Cl)c(Cl)c(Cl)c(C#N)c1Cl`, the call was inactive.

With `O=C(O)CCCOc1ccc(Cl)cc1Cl`, the compound was called inactive.

With `CC[C@H](C)[C@H]1O[C@]2(C=C[C@@H]1C)C[C@@H]1C[C@@H](C/C=C(\C)[C@@H](O[C@H]3C[C@H](OC)[C@@H](O[C@H]4C[C@H](OC)[C@@H](O)[C@H](C)O4)[C@H](C)O3)[C@@H](C)/C=C/C=C3\CO[C@@H]4[C@H](O)C(C)=C[C@@H](C(=O)O1)[C@]34O)O2` (tested in a mixture with another compound), the concentration at half-maximal activity (AC50) was 0.00576 µM (active).

Regarding `CCC(C)Nc1c([N+](=O)[O-])cc(C(C)(C)C)cc1[N+](=O)[O-]` (centres undefined), the outcome was inactive.

Regarding `O=S1OCC2C(CO1)C1(Cl)C(Cl)=C(Cl)C2(Cl)C1(Cl)Cl` (centres undefined), the AC50 is 223 nM (active) and 58.3 nM (active).

Take `Oc1cc(Cl)ccc1Oc1ccc(Cl)cc1Cl`: the result was inactive.

In the case of `C[C@H]1[C@H](c2ccc(Cl)cc2)SC(=O)N1C(=O)NC1CCCCC1`, the AC50 was 17.2 µM (active).

As to `CCCN(CCOc1c(Cl)cc(Cl)cc1Cl)C(=O)n1ccnc1`, the AC50 is 33.1 µM (active).

For the origin of these results see PubChem BioAssay (EPA / NIEHS).
